DT40 TDP1 CPT = growth inhibition of DT40 Tdp1-/-;hTDP1 cells with camptothecin (screen for TDP1 inhibitors); 420,000 compounds, 12% hits; chicken DT40 Tdp1-/-;hTDP1 cells + 20 nM CPT, ATP luminescence, 48 h; AID 686979; Potency, µM (highest dose often 46.2 µM), for the others: at the top dose activity change, negative = growth inhibition, hits mostly inhibitors; note: potency is the fitted concentration of half-maximal effect; nearly all actives have a fitted effect of over 55% in size
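Cell growth measured by CellTiter-Glo luminescence after a minimum 48 h, 37 C compound exposure with 20 nM CPT in Tdp1-knockout DT40 cells stably expressing hTDP1, seeded 400/well; qHTS titration format.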
ELG1 DNA repair = blocks ELG1-dependent DNA repair in HEK293T cells; Potency, µM (titrated, usually from 46.1 µM), inactives show top-dose activity change, negative = inhibition, usual class: inhibitors; HEK293T ELG1-luciferase reporter, luminescence, 16 h; DNA damage induced by 5-fluorouridine; 330,000 compounds, 2.3% hits; note: potency is the fitted concentration of half-maximal effect; nearly all actives have a fitted effect of over 55% in size
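In this reporter screen, reduction of luminescence relative to DMSO vehicle indicated activity. Compounds and 5-fluorouridine were added together to 2,000 cells per well, incubated for 16 hr at 37 °C, then developed with ONE-Glo.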
HT1080NT lethal = kills 2HG-producing HT-1080-NT fibrosarcoma cells; HT-1080-NT fibrosarcoma viability, CellTiter-Glo ATP luminescence, 48 h; Potency, µM (doses to about 46.1 µM), for inactives: at the highest dose activity, negative = less viability, usual class: cytotoxic; 360,000 compounds, 1.6% hits; AID 686970;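 note: NT is the 2HG producing partner of a matched IDH1 knockdown line; potency is the fitted concentration of half-maximal effect; 0% = DMSO-treated cells and -100% = media-only wells without cells; nearly all actives have a fitted effect of over 55% in size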
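Read-out is CellTiter-Glo luminescence after 10 minutes at room temperature, following 48 hours' compound treatment of HT-1080-NT cells (750 cells/well, RPMI, 5% FBS, 37 degrees C).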
HT1080 IDH1KD tx = HT-1080 IDH1 knockdown cell toxicity (counter line); HT-1080 IDH1 knockdown viability, ATP luminescence, 48 h; Potency, µM (highest dose often 46.1 µM), for inactives: top-dose activity, negative = toxicity, most hits filed as cytotoxic; 360,000 compounds, 2% hits;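 note: potency is the fitted concentration of half-maximal effect; 0% = DMSO wells and -100% = cell-free medium wells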
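Cytotoxicity counter-line: IDH1KD HT-1080, 48 h, CellTiter-Glo. Curves classed by r2, magnitude and activity.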
TDP1 cell noCPT = qHTS for Inhibitors of human tyrosyl-DNA phosphodiesterase 1 (TDP1): qHTS in cells in absence of CPT | Potency, µM (doses to about 46.2 µM), for inactives: top-dose activity change, negative = growth inhibition, actives largely listed as inhibitors | 420,000 compounds, 15% hits | AID 686978, 2013 | DT40 Tdp1-/- hTDP1 cells, no CPT, ATP luminescence, 48 h; note: potency is the fitted concentration of half-maximal effect; nearly all actives have a fitted effect of over 55% in size
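Camptothecin absent (DMSO only). Human TDP1-complemented DT40 knockout cells, 400 cells/well, 37 °C for minimum 48 hr; ATP measured via CellTiter-Glo, 30 min dark incubation, luminescence.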
IL1B secr inh = inhibitors of inflammasome signaling (IL-1 beta secretion); THP-1 LPS/ATP IL-1B secretion, AlphaLISA, 16 h; hits give low values; activity change, % at 57.5 µM; 360,000 compounds, 4.7% hits; in the data active = activity change below about -50%; inconclusive = mostly about -30% to -49%
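THP-1 cells pretreated 1 hr with compounds (up to 57.5 uM final), then stimulated with LPS (250 ng/mL final) plus ATP (1.25 mM final); secreted IL-1B measured by AlphaLISA after 16 hr, decreased signal indicating inhibition.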
* marks the source's active call; other numbers are inactive results; ? = inconclusive; nt = no result shown; [ ] = dose if it differs, or a comment. Shown are actives, neighbours in structure and some others; about 19% of the full set was active somewhere. Unless noted, calls come from the whole dose curve; as a rule, active = well fitted curve in the direction sought with a large enough effect; inconclusive = small, poorly fitted or top-dose-only effect, or another doubt; inactive = no such curve, though single readings can be large; an effect the other way counts as inactive or inconclusive. Unless noted, % is set by controls: 0 for no effect and ±100 for the full control effect.

SMILES	DT40 TDP1 CPT	ELG1 DNA repair	HT1080NT lethal	HT1080 IDH1KD tx	TDP1 cell noCPT	IL1B secr inh
Cc1ccc(NC(=O)C2CCN(S(=O)(=O)c3c(C)noc3C)CC2)c(C)c1	2%	nt	nt	nt	-10%	nt
CC(=O)N1c2ccccc2N=C(c2ccc(C(F)(F)F)cc2)C1C(=O)NC(C)C (centres undefined)	21µM*	nt	-8%	-14%	23µM*	42
COc1ccc(C(C(=O)NC2CCCC2)N(C(=O)c2ccco2)c2ccccc2OC)cc1 (centres undefined)	-19%	-2%	-1%	-5%	?	-6
CCCSc1nnc(-c2c[nH]c3ccccc23)n1CC	15µM*	-18%	-3%	-21%	?	-17
COc1ccc(NC(=O)CN(C)S(=O)(=O)c2ccc(Br)s2)cc1OC	?	-20%	-10%	-3%	-24%	37
CCN(CC)CCN1CCN(c2cncc(-c3cccc(N)c3)n2)CC1	-18%	nt	7%	3%	-26%	20
NC(=S)NNc1cccc(Cl)c1	16µM*	-6%	0%	3%	15µM*	-4
COc1ccc(C(C(=O)NC2CCCCC2)N(C(=O)c2ccco2)c2ccccc2OC)cc1 (centres undefined)	?	?	-27%	?	16µM*	-20
COc1ccc(N2CC(C(=O)Nc3ccc(NC(C)=O)cc3)CC2=O)cc1 (centres undefined)	3%	nt	nt	nt	-1%	nt
Cc1ccc(S(=O)(=O)N2CCN(C(=O)C3CCN(C(=O)c4ccc(F)cc4)CC3)CC2)c(C)c1	?	?	-15%	-14%	10µM*	-7
COc1ccc(C(=O)C=CNNC(=O)c2ccc(Cl)cc2)cc1	3.3µM*	-12%	-28%	?	?	148
CCCOc1ncnc2c1[nH]c1ccc(C)cc12	?	?	?	?	9.2µM*	-14
c1ccc(OCCCCn2cnc3ccccc32)cc1	?	0%	-5%	?	18µM*	-20
C=CCSc1nc(N)c(C(=O)Nc2ccccc2OC)cc1C(=O)Nc1ccccc1	8.2µM*	-11%	-3%	-12%	8.2µM*	41
Cn1cc(C(=O)N/N=C/C(Br)=C/c2ccccc2)ccc1=O	3.3µM*	-12%	21µM*	?	2.3µM*	?
COc1ccccc1-c1noc(-c2ccc(NCCc3ccccc3)c([N+](=O)[O-])c2)n1	3%	nt	nt	nt	2%	nt
CCOC(=O)c1ccc(NC(=O)Cn2cc(C(=O)c3ccc(Cl)cc3)c(=O)c3ccc(C)nc32)cc1	4.6µM*	nt	nt	nt	3.3µM*	nt
O=C(COC(=O)c1ccccc1O)NCCC1=CCCCC1	-2%	?	-2%	0%	18µM*	-28
O=C(COC(=O)c1cnccn1)c1ccc(C2CCCCC2)cc1	-9%	8%	-7%	17%	-10%	35
Cc1ccc2nc(N(CCCN(C)C)C(=O)c3ccco3)sc2c1	?	?	-6%	-16%	?	-11
Clc1ccc(CN2CCSCC2)c(Cl)c1	0%	-4%	2%	14%	-17%	10
N#Cc1c(-c2ccccc2)ccnc1Oc1ccccc1	3%	?	-6%	-5%	-25%	-16
CCCCCCCCCn1ccc(=N)cc1	0.23µM*	0.41µM*	?	15µM*	0.15µM*	-94*
CCOc1ccc(S(=O)(=O)N2CCN(C(=O)C3CSC4(C)CCC(=O)N34)CC2)cc1 (centres undefined)	-15%	-2%	8%	5%	-3%	-4
CCn1c(SCc2c(Cl)cccc2Cl)nnc1-c1nn(-c2ccccc2)ccc1=O	?	-19%	-8%	-2%[9.24 µM]	?	0
O=c1c(Cc2ccc(F)cc2)c(O)ccn1Cc1cccc(Cl)c1	?	?	-2%	-9%	16µM*	0

Assay outcomes as filed in PubChem.
